{
  "source": "PubChem BioAssay (NCATS)",
  "note": "Records with an inconclusive call do not appear. Where a call stands in place of a potency, no number is given. The source made the active and inactive calls. Calls come from the whole dose curve; as a rule, active = well fitted inhibition curve with a large enough effect; inconclusive = small, poorly fitted or top-dose-only effect; inactive = flat fitted curve, though single readings scatter.",
  "data": [
    {"target": "Calcium and integrin-binding protein 1 (Homo sapiens) (UniProt Q99828)", "sequence (Q99828 whole entry, looked up)": "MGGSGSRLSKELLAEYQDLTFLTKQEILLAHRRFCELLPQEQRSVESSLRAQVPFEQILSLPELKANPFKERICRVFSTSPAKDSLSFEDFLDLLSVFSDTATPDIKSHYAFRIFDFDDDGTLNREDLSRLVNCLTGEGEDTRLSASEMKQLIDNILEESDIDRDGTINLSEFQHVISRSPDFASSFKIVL", "assay": "Primary qHTS for Identification of Calcium Integrin Binding Protein 1 (CIB1) Competitor (AID 1508620);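 note: GST tagged CIB1 binding a fluorescein labelled alphaIIb integrin peptide tracer; top concentration of the series differs between compounds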", "details": "CIB1-GST / FITC-alphaIIb peptide fluorescence polarization; series mostly up to 114 µM", "summary_of_the_method": "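Fluorescence polarization competition: CIB1-GST (1 uM final) preincubated with compound 15 min at room temperature, then FITC-labeled alphaIIb peptide (100 nM final) added for another 15 min. Polarization read at Ex 480/Em 540.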", "values": [
      {"smiles": "CC(=O)Nc1sc2c(c1-c1cc3ccccc3[nH]1)CCNC2", "Potency": "inactive"},
      {"smiles": "Cc1cc2c(s1)c1cnn(Cc3cccc(F)c3)c(=O)c1n2C", "Potency": "inactive"},
      {"smiles": "Cc1cc2c(s1)c1cnn(Cc3cc(F)cc(F)c3F)c(=O)c1n2C", "Potency": "inactive"},
      {"smiles": "Cc1c(Br)cc(F)c([S+](=O)([O-])N2CCN([S+](=O)([O-])c3ccc4c(c3)OCCO4)CC2)c1F", "Potency": "inactive"},
      {"smiles": "FC(F)(F)c1ccccc1-c1nc(NCc2ccc(C3CCCCC3)cc2)c2ccccc2n1", "Potency": "inactive"},
      {"smiles": "Cc1cnc(-c2ccccc2C2COC2)nc1NCc1ccc(-n2ccnn2)cc1", "Potency": "inactive"},
      {"smiles": "CC(=O)c1ccc(N2CCN(S(=O)(=O)c3ccc4c(c3)n(C)c(=O)n4C)CC2)cc1", "Potency": "inactive"},
      {"smiles": "CC(C)(C)Cc1nnc(NC(=O)CSc2ccccc2)s1", "Potency": "inactive"},
      {"smiles": "Oc1cc(Nc2ccccc2)cc2cccnc12", "Potency": "inactive"},
      {"smiles": "O=C(CN1C(=O)N/C(=C\\c2cccn2-c2cccc(C(=O)O)c2)C1=O)Nc1cccc(F)c1", "Potency": "inactive"},
      {"smiles": "O=C(CSc1nnc(-c2cccc([S+](=O)([O-])N3CCCC3)c2)n1-c1ccccc1)Nc1ccc(Br)cc1", "Potency": "inactive"},
      {"smiles": "Cc1nc(-c2ccccc2C(C)C)nc(NCc2ccc(-c3cccnc3)cc2)c1C", "Potency": "inactive"},
      {"smiles": "Fc1cnc(-c2ccccc2C(F)F)nc1NCc1ccc(-c2cccnc2)cc1", "Potency": "inactive"},
      {"smiles": "CCOC(=O)C1CCN(C(=O)C(C)(C)NC(=O)Nc2ccc(N(C)C)cc2)CC1", "Potency": "inactive"},
      {"smiles": "Cc1cccc(C(=O)NC2CCN(C#N)CC2)c1", "Potency": "inactive"},
      {"smiles": "O=C(NNC(=O)c1cc2ccccc2[nH]1)OCc1ccccc1", "Potency": "inactive"},
      {"smiles": "O=C(Nc1ncc(Cc2cccc(C(F)(F)F)c2)s1)c1ccc(-c2cccc([N+](=O)[O-])c2)o1", "Potency": "inactive"},
      {"smiles": "COc1ccc(O)c(CNc2ccc(S(=O)(=O)Nc3nccs3)cc2)c1", "Potency": "inactive"},
      {"smiles": "O=S(=O)(c1ccc2c(c1)OCCO2)C1CCC(S(=O)(=O)c2c(F)cccc2F)CC1", "note": "(stereo not given)", "Potency": "inactive"},
      {"smiles": "NC(=O)C1CCN(c2nc(-c3ccc(F)cc3)cs2)CC1", "Potency": "inactive"},
      {"smiles": "Cc1ccc(OCCn2c(CCNC(=O)c3cccc(C(F)(F)F)c3)nc3ccccc32)cc1", "Potency": "inactive"},
      {"smiles": "Cc1csc(CNc2ncnc3ccc(-c4ccco4)cc23)c1", "Potency": "inactive"},
      {"smiles": "O=[N+]([O-])c1ccc([S+](=O)([O-])N2CCN([S+](=O)([O-])c3ccc4c(c3)OCCO4)CC2)c([N+](=O)[O-])c1", "Potency": "inactive"},
      {"smiles": "FC(F)(F)c1cccc(-c2nc(NCc3ccc(-c4cccnc4)cc3)c3ccccc3n2)c1", "Potency": "inactive"},
      {"smiles": "COc1ccccc1C(=O)NCCc1nc2ccccc2n1CCOc1ccc(C)cc1", "Potency": "inactive"},
      {"smiles": "COc1cccc(CNc2ccc(S(=O)(=O)Nc3cnc4ccccc4c3)cc2)c1O", "Potency": "inactive"},
      {"smiles": "O=C(Nc1ccc2ccccc2c1)Nc1nnc(C2CCCCC2)s1", "Potency": "inactive"},
      {"smiles": "O=C(Cc1nnc(-c2cc3ccccc3[nH]2)o1)Nc1cc(C(F)(F)F)ccc1Cl", "Potency": "inactive"},
      {"smiles": "COc1ccc(C2=Nn3c(nnc3-c3ccccc3Cl)SC2)cc1OC1CCOC1", "note": "(stereo not given)", "Potency": "inactive"},
      {"smiles": "Cc1cc(C)nc(NC(=S)N2CCN(c3cc(C#N)cc(C#N)c3)CC2)c1", "Potency": "inactive"},
      {"smiles": "O=S(=O)(Nc1nc(-c2ccccc2C(F)(F)F)nc2ccccc12)c1ccc(-c2cccnc2)cc1", "Potency": "inactive"},
      {"smiles": "O=C(CSc1ccccc1)Nc1nnc(COc2ccc(Cl)cc2)s1", "Potency": "inactive"},
      {"smiles": "COc1ccc(NC(=O)C(OC(=O)CNC(=O)c2ccccc2)c2ccccc2)c(C)c1", "note": "(stereo not given)", "Potency": "inactive"},
      {"smiles": "N#Cc1cccc(NC(=O)Nc2nnc(-c3ccncc3)s2)c1", "Potency": "inactive"},
      {"smiles": "O=C1CCCC2=C1C(c1ccc(F)cc1)N=C(Nc1nc3ccccc3o1)N2", "note": "(stereo not given)", "Potency": "inactive"},
      {"smiles": "COc1cc(F)c(S(=O)(=O)N2CCN(S(=O)(=O)c3cccs3)CC2)c(F)c1", "Potency": "inactive"},
      {"smiles": "Cc1ccc(C(=O)Nc2ccc(N3CCOCC3)cc2)cc1", "Potency": "inactive"},
      {"smiles": "Cc1ccc(OCCn2c(CCNC(=O)Cc3cc(F)ccc3F)nc3ccccc32)cc1", "Potency": "inactive"},
      {"smiles": "Cc1sc(NC(=O)Cc2ccc3c(c2)OCO3)nc1-c1ccc2c(c1)CCN2C(=O)c1ccccc1C(F)(F)F", "Potency": "inactive"},
      {"smiles": "Cc1cccc(CNc2ccnc(-c3cccc4ccccc34)n2)c1", "Potency": "inactive"}
    ]}
  ]
}
